Compounds with a hit are over-represented: about 21% of the library has one in this group of screens.
DT40 TDP1 no CPT: qHTS for Inhibitors of human tyrosyl-DNA phosphodiesterase 1 (TDP1): qHTS in cells in absence of CPT | DT40 Tdp1-/- hTDP1 cells, no CPT, ATP luminescence, 48 h | actives 15% (n = 420,000) | Potency, µM (highest dose often 46.2 µM), for inactives: at the top dose activity change, negative = growth inhibition, most hits filed as inhibitors | AID 686978, 2013; note: potency is the fitted concentration of half-maximal effect; % is set by controls: 0 for no effect and ±100 for the full control effect; nearly all actives have a fitted effect of over 55% in size
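Readout: luminescence from CellTiter-Glo after 30 min in the dark at RT. Cells: DT40 Tdp1-/- with stable hTDP1, 400/well. Exposure: compounds alone, ≥48 hr, 37 °C.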
D3 antag: antagonists of human D3 dopamine receptor. D3R cells, DiscoveRx beta-arrestin luminescence, antagonist mode; stronger effect = lower value. max response, negative = inhibition, %. actives 2.5% (n = 360,000). AID 652054. P35462; in the data active = max response below about -50%; inconclusive = no clear call, values can overlap the other calls; note: % is set by controls: 0 for no effect and ±100 for the full control effect
Target sequence (P35462 whole entry, looked up): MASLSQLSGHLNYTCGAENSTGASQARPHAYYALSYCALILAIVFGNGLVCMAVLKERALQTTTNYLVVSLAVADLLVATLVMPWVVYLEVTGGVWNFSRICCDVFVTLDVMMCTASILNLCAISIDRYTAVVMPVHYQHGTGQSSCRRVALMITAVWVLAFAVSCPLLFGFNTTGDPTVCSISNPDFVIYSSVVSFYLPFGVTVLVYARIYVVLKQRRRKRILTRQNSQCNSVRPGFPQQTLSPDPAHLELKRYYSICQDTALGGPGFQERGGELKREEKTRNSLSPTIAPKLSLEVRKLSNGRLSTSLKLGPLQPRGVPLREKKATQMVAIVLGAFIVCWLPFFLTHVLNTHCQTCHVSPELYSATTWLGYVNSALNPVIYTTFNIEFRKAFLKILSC
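Cells expressing the human receptor were seeded at 1500 cells/well, incubated overnight at 37 degrees C in 5% CO2, then exposed to library compounds with dopamine controls for 90 minutes at 37 degrees C before luminescent detection.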
DRD3 agonist: activates the human D3 dopamine receptor | D3R DiscoveRx beta-arrestin cells, luminescence, 90 min | max activation, % | actives 0.58% (n = 410,000) | AID 652048; in the data active = max activation above about 30%; note: 0% is about no effect
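Cells at 1500/well, incubated overnight, then treated with pinned compounds (dopamine as control) for 90 min at 37 degrees C. DiscoveRx reagent added for 30 - 60 minutes at room temperature; luminescence read.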
DT40 TDP1 CPT: growth inhibition of DT40 Tdp1-/-;hTDP1 cells with camptothecin (screen for TDP1 inhibitors) | Potency, µM (series often up to 46.2 µM), for inactives: top-dose activity change, negative = growth inhibition, actives largely listed as inhibitors | actives 12% (n = 420,000) | chicken DT40 Tdp1-/-;hTDP1 cells + 20 nM CPT, ATP luminescence, 48 h; note: potency is the fitted concentration of half-maximal effect; % is set by controls: 0 for no effect and ±100 for the full control effect; nearly all actives have a fitted effect of over 55% in size
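Chicken DT40 Tdp1-/- cells complemented with human TDP1, 400 cells/well, exposed to compounds plus 20 nM camptothecin for at least 48 h at 37 C; viability read as ATP content by CellTiter-Glo luminescence.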
ClpP mod: qHTS Assay for Activators of ClpP | AID 651965, 2013 | Potency, µM (top dose mostly 57.5 µM), for the others: at the highest dose activity change, negative = active | ATP-dependent Clp protease proteolytic subunit (Bacillus subtilis (strain 168)), P80244 | actives 1.9% (n = 340,000) | purified B. subtilis ClpP, FRET peptide cleavage, 20 min; active = well fitted falling curve with a large enough effect; inconclusive = small, poorly fitted or top-dose-only effect; inactive = no such curve, though single readings can be large or run the other way; note: potency is the fitted concentration of half-maximal effect; the source files actives as falling curves though it sought activators and does not explain the sign; nearly all actives have a fitted effect of over 65% in size
Target sequence (P80244 whole entry, looked up): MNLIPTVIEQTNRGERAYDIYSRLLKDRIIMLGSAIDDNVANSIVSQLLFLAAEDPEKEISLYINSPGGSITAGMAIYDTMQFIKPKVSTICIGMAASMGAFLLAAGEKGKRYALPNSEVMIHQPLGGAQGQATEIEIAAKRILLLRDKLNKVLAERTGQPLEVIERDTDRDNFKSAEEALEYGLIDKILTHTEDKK
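FRET quenching reversal measured ClpP activation: 10 microg/mL B. subtilis ClpP at pH 8 with the FRET-FV decapeptide, read at 430 nm after 320 nm excitation. The 20-min minus 0-min signal was scaled between DMSO/no-enzyme wells and ADEP (5.8 microM final).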
IL1B secr inh: inhibitors of inflammasome signaling (IL-1 beta secretion) | activity change, % at 57.5 µM | actives 4.7% (n = 360,000) | THP-1 LPS/ATP IL-1B secretion, AlphaLISA, 16 h; stronger effect = lower value; in the data active = activity change below about -50%; inconclusive = mostly about -30% to -49%; note: % is set by controls: 0 for no effect and ±100 for the full control effect
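THP-1 cells pretreated 1 hr with compounds (up to 57.5 uM final), then stimulated with LPS (250 ng/mL final) plus ATP (1.25 mM final); secreted IL-1B measured by AlphaLISA after 16 hr, decreased signal indicating inhibition.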
Starred values were filed as active, the others as inactive; ? = inconclusive; . = no result shown; [ ] = another dose, or the depositor's remark. Unless noted, calls come from the whole dose curve; as a rule, active = well fitted inhibition curve with a large enough effect; inconclusive = small, poorly fitted or top-dose-only effect; inactive = flat fitted curve, though single readings scatter.

SMILES	DT40 TDP1 no CPT	D3 antag	DRD3 agonist	DT40 TDP1 CPT	ClpP mod	IL1B secr inh
CCC(C)Nc1nc2c(c(=O)n(C)c(=O)n2C)n1Cc1cccc(C)c1 (centres undefined)	-21%	0	2	1%	-5%	-18
Cc1cnc(=O)[nH]c1SCc1cccc(C(F)(F)F)c1	-11%	6	-2	2%	-6%	8
O=C(CN1CCN(Cc2ccc(F)cc2)CC1)NCc1ccccc1	?	1	-2	19%	0%	13
C=CCC[C@@H](Cc1ccc(F)cc1)C(=O)OC[C@H](Cc1c[nH]c2ccccc12)NC(=O)[C@H](CC=C)CC(=O)NCCO	?	12	8	?	-1%	-57*
COc1cc(NC(=O)CCCc2c[nH]c3ccccc23)cc(OC)c1	?	-10	1	?	-7%	-9
CCC1(c2ccccc2)ON(c2c(Br)cccc2Br)C1=O (centres undefined)	16µM*	0	3	18µM*	2%	-97*
CCCc1nc2scc(-c3ccccc3)c2c(=O)n1N	?	36	5	-29%	1%	1
Cn1c(NCc2ccco2)nc2c1c(=O)n(Cc1ccc(Cl)c(Cl)c1)c(=O)n2C	18µM*	0	11	?	3%	?
COc1ccc(N(C)S(=O)(=O)c2cccc(C(=O)OCC(=O)NCc3ccccc3OC)c2)cc1	?	22	1	-20%	.	9
COc1ccc(S(=O)(=O)N(CC(=O)NCc2ccccc2)c2ccc(C)cc2)cc1OC	6.5µM*	.	-6	?	2%	.
COc1ccccc1N1C(=O)CC(Sc2nc(C)cc(C)n2)C1=O (centres undefined)	0%	9	27	-6%	1%	19
CCOc1ccc(NC(=O)c2c(NCc3cccs3)sc3c2CCCCC3)cc1	23µM*	.	-8	?	-2%	.
Cc1ccc(C)c(N2CCN(C(=O)c3cc4ccc5cccnc5c4[nH]3)CC2)c1	?	.	1	29µM*	-11%	.
C=CCn1c(SCC(=O)N2CCOCC2)nc(O)c(Cc2ccccc2)c1=O	13µM*	-26	1	?	4%	-1
COc1ccc(N2CCN(C(=O)C3CCN(S(=O)(=O)c4cnc[nH]4)CC3)CC2)cc1	-11%	.	1	-22%	-8%	.
CCCCCCCCCn1c2c(c(=N)c3c1CCC3)CCCC2	0.018µM*	-24	-3	0.026µM*	.	-99*
Cc1ccc2nc(N3CCN(C(=O)c4ccc(F)cc4)CC3)c(C#N)cc2c1	23µM*	-5	7	?	?	-10
O=C(O)c1ccccc1-c1ccccc1C(=O)NCc1ccccc1F	5%	-3	-2	9%	8.9µM*	15
O=C1Nc2ccccc2/C1=N/c1sc2c(c1C(=O)NCCc1ccccc1)CCCC2	?	-90*	-19	-18%	-1%	-4
COc1ccc2c(=O)c(OC)c(-c3ccccc3)oc2c1	7.3µM*	.	.	?	.	.
COc1cccc(-c2ccc3c(c2)O[C@H](CN(C)C(=O)c2ccccc2F)[C@H](C)CN([C@H](C)CO)S3(=O)=O)c1	21µM*	-9	12	?	-26%	-29
O=C(C1COc2ccccc2O1)N1CCN(c2ccc([N+](=O)[O-])cc2)CC1 (centres undefined)	21µM*	-7	-4	?	-12%	-84*
Cc1ccc(-c2nc(C(=O)NC3CCCCCC3)no2)cc1	18µM*	16	-3	?	0%	-6
CCCCn1c(=NC(=O)c2cccnc2)c(C(=O)OCC)cc2c(=O)n3ccccc3nc21	16µM*	14	-1	23µM*	?	5
COc1cc2ccccc2cc1C(=O)N1CCN(c2ccccc2O)CC1	?	-18	0	?	-8%	-18
SMILES	DT40 TDP1 no CPT	D3 antag	DRD3 agonist	DT40 TDP1 CPT	ClpP mod	IL1B secr inh
Cc1cccc(-c2onc3ccc(C4(C)OCCO4)cc23)c1	15µM*	31	4	?	-1%	-9
COc1ccccc1NC(=O)N(Cc1cccs1)Cc1cc2cc3c(cc2[nH]c1=O)OCO3	16µM*	28	1	?	?	8
N#C/C(=C(/O)c1ccc(Br)s1)c1nc2ccccc2[nH]1	7.3µM*	-27	3	4.6µM*	-11%	18
CSCC[C@H](NC(=O)[C@H](Cc1ccccc1)n1c(=O)[nH]c2ccccc2c1=O)C(=O)NCC1CCC(C(=O)O)CC1 (some centres undefined)	5%	-14	17	0%	-26%	16
Cc1csc(NC(=O)CN2C(=O)COc3ccc(Cl)cc32)n1	-28%	46	3	-15%	1%	1
Cc1cccc(C(=O)NCc2nc(-c3ccccc3NC(=O)C3CCCO3)oc2C)c1 (centres undefined)	-5%	.	.	-7%[9.04 µM]	.	.
OCC1CCCN(c2nc(CN3CCCCC3)nc3scc(-c4ccccc4)c23)C1 (centres undefined)	?	-16	-9	15µM*	0%	-6
COCCNC(=O)C(=O)NCCN1CCNCC1	3%	-4	-1	0%	.	3
CCCOc1ccc(-c2nc(N3CCN(CC)CC3)c3ccccc3n2)cc1	29µM*	?	-3	?	?	-57*
CC(C)n1nc(C(=O)OCC(=O)N2CC(=O)Nc3ccccc32)c2ccccc2c1=O	-22%	66	3	-16%	1%	33
COc1ccc(N(CC(=O)N2CCN(c3ccccc3)CC2)S(=O)(=O)c2c(C)noc2C)cc1	?	9	5	?	3%	-14
COC(=O)c1ccc(NC(=O)N2CCc3c([nH]c4ccccc34)C2c2ccc(C)cc2)cc1 (centres undefined)	5.8µM*	.	-20	?	-20%	.
Cc1ccc(NC(=O)C2CCN(S(=O)(=O)c3ccc4c(c3)OCCCO4)CC2)nc1	?	-21	-6	?	0%	-15
NCCC(O)(P(=O)(O)O)P(=O)(O)O	3%	.	3	-15%	.	.
Cc1cccc(N(C)C(=O)C2CCN(S(=O)(=O)c3cccc4nonc34)CC2)c1	?	.	9	?	1%	.
Cn1c(OCc2ccc3c(c2)OCO3)nc2c1c(=O)n(Cc1ccc(Cl)c(Cl)c1)c(=O)n2C	?	0	-4	?	-1%	14
FC(F)(F)c1ccccc1-c1cncnc1NCc1cccnc1	-6%	.	.	0%	.	.
COc1ccnc(Oc2ccccc2)c1C#N	-9%	-7	-13	-10%	0%	-7
